Experimental data published in PubChem BioAssay (NCI).
The panel holds about 83,000 compounds, 20% with a hit somewhere; the sample as a whole holds those more often.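 A percent growth of 40 corresponds to 60% growth inhibition; 0 means no net growth; -100 means all cells died. Active threshold: below 10.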 Values without a mark were called inactive. The source made the active and inactive calls.

What was measured:
Assay in all cases: NCI-60 one-dose screen, 48 h (100 = growth as untreated, 0 = no growth, -100 = all killed)
Settings in all cases: 10 µM unless noted
NCI-H23 lung = system: NCI-H23 lung
NCI-H226 lung = system: NCI-H226 lung
NCI-H322M lung = system: NCI-H322M lung
HOP-62 NSCLC = system: HOP-62 NSCLC
NCI-H460 lung = system: NCI-H460 lung
HOP-92 NSCLC = system: HOP-92 NSCLC
NCI-H522 lung = system: NCI-H522 lung
A549/ATCC NSCLC = system: A549/ATCC NSCLC
786-0 renal = system: 786-0 renal
COLO 205 colon = system: COLO 205 colon

Structure (SMILES)	growth (NCI-H23 lung)	growth (NCI-H226 lung)	growth (NCI-H322M lung)	growth (HOP-62 NSCLC)	growth (NCI-H460 lung)	growth (HOP-92 NSCLC)	growth (NCI-H522 lung)	growth (A549/ATCC NSCLC)	growth (786-0 renal)	growth (COLO 205 colon)
C#CCn1cnc2cnc(Nc3cccc(NC(=O)C=C)c3)nc21	95.6% [6.25 µM]	78.8% [6.25 µM]	96.1% [6.25 µM]	78.6% [6.25 µM]	90.6% [6.25 µM]	32.6% [6.25 µM]	71.4% [6.25 µM]	85.3% [6.25 µM]	56.8% [6.25 µM]	82.2% [6.25 µM]
COc1ccc(NC(=O)Nc2ccc(OCCCCCC(=O)NO)cc2)cc1	98%	100%	94.7%	102%	96.3%	94%	68.1%	90.3%	97.1%	110%
O=C(C1CCCCC1)[C@@H]1[C@]2(C(=O)NC3CCCCC32)[C@@H]2CCCN2[C@@]12C(=O)NC1CCC(Cl)CC12 (stereo not given in full)	-81.4% [100 µM] (active)	-55.1% [100 µM] (active)	-95.1% [100 µM] (active)	-73.2% [100 µM] (active)	-77.2% [100 µM] (active)	-89.9% [100 µM] (active)	-81.7% [100 µM] (active)	-82.9% [100 µM] (active)	-80.8% [100 µM] (active)	-80.8% [100 µM] (active)
O=c1c2ccccc2c(=O)c2c1sc1c(=O)c3ccc(O)cc3c(=O)c12	-38.8% (active)	-91.3% (active)	-95.9% (active)	-78.8% (active)	-73.1% (active)	-24.9% (active)	-64.5% (active)	-55.1% (active)	-52.7% (active)	-82.5% (active)
CCOC(=O)c1cc(C(=O)c2cc(OC)c(OC)c(OC)c2)n2ccccc12	38.9%	34.5%	49.7%	28.3%	14.2%	54.1%	26%	25.7%	35.5%	-31.8% (active)
O=C1/C=C/[C@@H](O)[C@@H]2C[C@@H](O)C[C@H]2/C=C/CCC[C@H](CCO)O1	10.2%	-38.9% (active)	29.3%	31%	15.9%	-7.37% (active)	-12.4% (active)	17.7%	-51.7% (active)	-66.9% (active)
C=C1C(=O)O[C@H]2[C@H]1CC/C(COC(=O)CSCSCC(=O)OC/C1=C/CC[C@@]3(C)O[C@H]3[C@H]3OC(=O)C(=C)[C@@H]3CC1)=C\CC[C@@]1(C)O[C@@H]21	24.6%	-7.99% (active)	79.1%	82.7%	13.6%	-13.3% (active)	-77.8% (active)	72.1%	-6.8% (active)	-65.5% (active)
CC(=O)/C(=C/c1ccc([N+](=O)[O-])cc1)C(=O)c1ccccc1	88.1%	81.5%	100%	79.8%	107%	70.1%	52%	83.6%	92.5%	90%
CCN1C(=O)N(CC)C2C1NN=c1s/c(=C3\C(=O)N(CCC(C)C)c4ccccc43)c(=O)n12 (stereo not given)	30.8%	56.3%	52.1%	38.9%	5.57% (active)	40.4%	1.9% (active)	14.2%	29.1%	12.3%
O=[N+]([O-])c1cc(NS(=O)(=O)c2ccccc2)ccc1NS(=O)(=O)c1ccccc1	112%	104%	135%	110%	93.3%	97.8%	80.9%	97.9%	102%	109%
C#CCOc1cccc(-c2ncnc3cc(NC(=O)C=C)ccc23)c1	69%	69.9%	70.3%	36.4%	29.1%	14.9%	10.5%	44.5%	29.9%	24.4%
COc1ccc(C2=NN(C(C)=O)C(c3cn(-c4ccccc4)nc3-c3ccc(Cl)cc3)C2)cc1 (stereo not given)	9.25% (active)	33.6%	47.8%	-19.3% (active)	5.58% (active)	18.1%	47.5%	14.3%	-17.5% (active)	4.9% (active)
